According to PubChem BioAssay (Tox21):
Where “and” joins values, the source holds several entries; their conditions need not be identical. Identical values can stand only once. Results filed as inconclusive are left out. Some compounds were tested as several samples or in several runs, with calls that do not always agree. Calls of active or inactive are those of the source. Unless noted, the call rests on the fitted dose curve; in most records, active means well fitted curve in the direction sought with a large enough effect in the repeat runs; inconclusive means weak or mixed curves; inactive means no such curve, though single readings can be large; an effect the other way counts as inactive or inconclusive.

Columns and labels:
[1] = biological target: Thyrotropin-releasing hormone receptor (Homo sapiens) (UniProt P34981); test: qHTS assay to identify small molecule agonists of the thyrotropin-releasing hormone receptor (TRHR) signaling pathway (AID 1346891; calls by dose curve;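 further: HEK293 cells expressing TRHR with calcium dye readout; series mostly up to about 58 µM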)
Procedure, shortened: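 Agonist-mode calcium mobilisation screen: TRHR-transfected HEK293 cells cultured overnight (18 h), dye-loaded for 2 h at 37 °C, exposed to compounds, and monitored by fluorescence for 3 min.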

[2] = Caspase-3/7 induction in HepG2 cells by small molecules, qHTS assay (AID 1346978); further: nearly all actives have a fitted effect of over 15% in size
Procedure, shortened: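 Caspase-3/7 induction was measured by Caspase-Glo 3/7 luminescence (30 min, room temperature) after a 17 hr compound exposure of wild-type HepG2 cells seeded at 2,000 per well and pre-incubated 5 hr.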

[3] = Caspase-3/7 induction in CHO-K1 cells by small molecules, qHTS cell viability counter screen (AID 1346979); further: nearly all actives have a fitted effect of over 35% in size; further: potency means the concentration at half of the fitted maximal effect
Procedure, shortened: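 In the same wells as the caspase read, viability of compound-treated wild-type CHO-K1 cells was assessed using CellTiter-Fluor, added after 16hr at 37C and measured by fluorescence following 1hr further incubation.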

[4] = Caspase-3/7 induction in HepG2 cells by small molecules, qHTS cell viability counter screen (AID 1346981); further: nearly all actives have a fitted effect of over 30% in size; further: potency means the concentration at half of the fitted maximal effect
Procedure, shortened: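 Viability determined by CellTiter-Fluor fluorescence in HepG2 wells also used for the luminescent Caspase-Glo 3/7 read. Compounds were present for 16 hr at 37 C, 5% CO2 before reagent addition.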

[5] = biological target: Nuclear receptor subfamily 1 group I member 2 (Homo sapiens) (UniProt O75469); test: Human pregnane X receptor (PXR) small molecule agonists, qHTS assay (AID 1346982); further: nearly all actives have a fitted effect of over 35% in size; further: potency means the concentration at half of the fitted maximal effect
Procedure, shortened: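 Compound-induced hPXR transactivation of a CYP3A4 luciferase reporter was scored in HepG2 PXR-Luc cells over 24 hr at 37 C, 5% CO2, by luminescence.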

[6] = biological target: Nuclear receptor subfamily 1 group I member 2 (Rattus norvegicus) (UniProt Q9R1A7); test: Rat pregnane X receptor (rPXR) activation by small molecules, qHTS assay (AID 1346983); settings: rPXR luciferase reporter cells, One-Glo luminescence, 24 h; max activation: stronger effect = higher value; further: nearly all actives have a fitted effect of over 20% in size
Procedure, shortened: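 Luminescent readout (One-Glo luciferase, 30 min room temperature) followed 24 hr compound treatment at 37 C of rPXR cells plated 2,000 per well and preincubated 5hr; qHTS format with compounds delivered in DMSO.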

[7] = biological target: Nuclear receptor subfamily 1 group I member 2 (Homo sapiens) (UniProt O75469); test: CYP3A4 induction through human pregnane X receptor (PXR) by small molecules, qHTS assay (AID 1346984); further: nearly all actives have a fitted effect of over 40% in size; further: potency means the concentration at half of the fitted maximal effect
Procedure, shortened: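 Readings come from a luciferase reporter: DPX-2 cells, which are HepG2 cotransfected with PXR and a CYP3A4-promoter construct, were exposed to test compounds for 24 h at 37C before One-Glo detection.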

[8] = biological target: Nuclear receptor subfamily 1 group I member 2 (Homo sapiens) (UniProt O75469); test: Human pregnane X receptor (PXR) activation by small molecules, qHTS assay (AID 1346985); further: nearly all actives have a fitted effect of over 40% in size
Procedure, shortened: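 DPX-2 cells (HepG2 co-transfected with a PXR response element and a CYP3A4-promoter luciferase construct) were seeded at 2,000 per well, rested 5 hr at 37C, then exposed to DMSO-dissolved compounds for 24 hr. Activation was read as luciferase luminescence.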

[9] = Caspase-3/7 induction in CHO-K1 cells by small molecules, qHTS assay (AID 1346980); further: nearly all actives have a fitted effect of over 15% in size
Procedure, shortened: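 Luminescent Caspase-Glo 3/7 read (30min, room temperature) quantified apoptosis induction. Cells were wild-type CHO-K1, treated with compound for 17hr at 37 C and 5% CO2.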

[10] = Human pregnane X receptor (PXR) small molecule agonists, qHTS cell viability counter screen (AID 1346977); further: nearly all actives have a fitted effect of over 50% in size; further: potency means the concentration at half of the fitted maximal effect
Procedure, shortened: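 Measures live-cell protease fluorescence (CellTiter-Fluor) in PXR-Luc HepG2 cells treated 24hr with compounds at 37C. Cells had 5hr to attach before pin transfer of DMSO solutions.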
On the % scale 0 is the no-effect control and ±100 the full control effect.

Nuclear receptor subfamily 1 group I member 2 (Rattus norvegicus), sequence (Q9R1A7 whole entry, looked up): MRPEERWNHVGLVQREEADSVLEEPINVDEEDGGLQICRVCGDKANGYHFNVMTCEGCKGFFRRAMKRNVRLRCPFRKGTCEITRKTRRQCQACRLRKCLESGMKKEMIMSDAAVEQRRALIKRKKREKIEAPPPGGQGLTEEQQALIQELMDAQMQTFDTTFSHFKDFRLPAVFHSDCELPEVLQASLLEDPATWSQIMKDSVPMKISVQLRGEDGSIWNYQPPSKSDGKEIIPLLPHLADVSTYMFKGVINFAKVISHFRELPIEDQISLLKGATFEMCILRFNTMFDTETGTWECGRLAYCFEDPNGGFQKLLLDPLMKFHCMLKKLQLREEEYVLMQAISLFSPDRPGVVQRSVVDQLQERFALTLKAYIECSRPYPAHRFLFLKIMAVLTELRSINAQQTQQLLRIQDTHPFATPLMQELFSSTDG
Thyrotropin-releasing hormone receptor (Homo sapiens), sequence (P34981 whole entry, looked up): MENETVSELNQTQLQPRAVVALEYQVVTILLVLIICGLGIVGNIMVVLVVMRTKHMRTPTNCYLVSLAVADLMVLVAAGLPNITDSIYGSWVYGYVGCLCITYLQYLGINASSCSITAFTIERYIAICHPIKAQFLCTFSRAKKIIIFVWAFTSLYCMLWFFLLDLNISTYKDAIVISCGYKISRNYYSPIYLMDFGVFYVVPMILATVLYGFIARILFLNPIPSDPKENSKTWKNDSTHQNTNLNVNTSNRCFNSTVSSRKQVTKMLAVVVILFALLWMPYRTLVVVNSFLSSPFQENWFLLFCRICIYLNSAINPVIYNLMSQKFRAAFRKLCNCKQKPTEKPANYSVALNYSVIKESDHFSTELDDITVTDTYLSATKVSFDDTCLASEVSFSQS
Nuclear receptor subfamily 1 group I member 2 (Homo sapiens), sequence (O75469 whole entry, looked up): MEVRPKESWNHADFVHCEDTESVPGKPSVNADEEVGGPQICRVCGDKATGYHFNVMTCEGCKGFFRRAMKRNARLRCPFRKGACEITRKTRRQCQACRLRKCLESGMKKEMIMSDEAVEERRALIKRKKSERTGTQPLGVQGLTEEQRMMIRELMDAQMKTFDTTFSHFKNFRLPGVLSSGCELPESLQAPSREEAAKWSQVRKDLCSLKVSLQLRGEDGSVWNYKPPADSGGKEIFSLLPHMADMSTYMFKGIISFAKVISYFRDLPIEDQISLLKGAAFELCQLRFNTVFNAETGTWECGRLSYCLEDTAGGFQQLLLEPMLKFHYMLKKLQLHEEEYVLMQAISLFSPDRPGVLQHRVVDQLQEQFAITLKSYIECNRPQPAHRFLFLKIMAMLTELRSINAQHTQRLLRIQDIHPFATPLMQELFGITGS

O=C(O)C(F)(F)C(F)(F)C(F)(F)C(F)(F)C(F)(F)C(F)(F)C(F)(F)C(F)(F)C(F)(F)C(F)(F)F
inactive: Potency [1] | Potency [2] | Potency [3] | Potency [4] | Potency [5]

CN1C(=O)NC(=O)C(C)(C2=CCCCC2)C1=O (configuration not stated)
inactive: Potency [1] | Potency [2] | Potency [3] | Potency [4] | Potency [5] | max activation [6] -1.51% and -2.62% | Potency [7] | Potency [8]

Clc1cc(C(Cl)(Cl)Cl)cnc1Cl
inactive: Potency [1] | Potency [9]
active: Potency [3] 61.1 µM | Potency [5] 54.5 µM

CCOC(=O)[C@]1(c2ccccc2)Oc2ccccc2[C@@H]1N
inactive: Potency [1] | Potency [2] | Potency [9] | Potency [4]

Cc1ccccc1C(=O)Nc1cccc(OC(C)C)c1
inactive: Potency [1] | Potency [2] | Potency [9] | Potency [4]
active: Potency [5] 13.7 µM

COC(N)=O
inactive: Potency [1] | Potency [2] | Potency [3] | Potency [4] | Potency [5]

CCCCC(O)(Cn1cncn1)c1ccc(Cl)cc1Cl (configuration not stated)
inactive: Potency [1] | Potency [9]
active: Potency [5] 24.3 µM

CC(O)(CS(=O)(=O)c1ccc(F)cc1)C(=O)Nc1ccc(C#N)c(C(F)(F)F)c1 (configuration not stated)
active: Potency [5] 31.8 µM
inactive: Potency [1] | Potency [2] | Potency [9] | Potency [4] | Potency [7] | Potency [8]

CC(=O)CCC(C)=O
inactive: Potency [1] | Potency [2] | Potency [3] | Potency [4] | Potency [5]

CS/C(C)=N/OC(=O)N(C)SN(C)C(=O)O/N=C(\C)SC
inactive: Potency [1] | Potency [2] | Potency [9] | Potency [4]

CC(C)N(C(=O)COc1nnc(C(F)(F)F)s1)c1ccc(F)cc1
inactive: Potency [10] | Potency [2] | Potency [3] | Potency [9] | Potency [4]

CC1Sc2c(C(=O)O)c(=O)c3cc(F)c(N4CCNCC4)cc3n21 (configuration not stated)
inactive: Potency [1] | Potency [2] | Potency [3] | Potency [4] | Potency [5]

CCN(C)N=O
inactive: Potency [2] | Potency [3] | Potency [9] | Potency [4] | Potency [5]

CCn1cc[n+](C)c1
inactive: Potency [2] | Potency [3] | Potency [9] | Potency [4]
inactive and 48.6 µM (active): Potency [5]
inactive and 54.5 µM (active): Potency [10]

CC(c1ccc(O)cc1)(c1ccc(O)cc1)c1ccc(O)cc1
inactive: Potency [2] | Potency [9]
active: Potency [3] 68.6 µM | Potency [5] 68.6 µM

O=S(=O)(Cl)c1ccccc1
inactive: Potency [2] | Potency [3] | Potency [4]

Clc1ccc(C2(Cn3cncn3)CC(Br)CO2)c(Cl)c1 (configuration not stated)
inactive: Potency [2]
active: Potency [5] 24.2 µM

ClCC(Br)CBr (configuration not stated)
inactive: Potency [2] | Potency [3] | Potency [4] | Potency [5]

COc1c(C(C)(C)C)cc([N+](=O)[O-])c(C)c1[N+](=O)[O-]
inactive: Potency [10] | Potency [2] | Potency [3] | Potency [9] | Potency [4]
active: Potency [5] 9.61 µM

O=C(O)C1(c2ccc3c(c2)OC[C@H](Cc2ccc(-c4ccccc4)cc2)[C@H]3O)CCCC1
inactive: Potency [2] | Potency [9] | Potency [4]

CN(C)c1ccc(N(C)C)cc1
inactive: Potency [2] | Potency [4]

C/C=C/C=O
inactive: Potency [10] | Potency [2] | Potency [3] | Potency [4] | Potency [5]

Clc1cc(Cl)c(Cl)c(Cl)c1
inactive: Potency [10] | Potency [2] | Potency [3] | Potency [9] | Potency [4] | Potency [5]

O=C(O)C(F)(F)C(F)(F)C(F)(F)C(F)(F)C(F)(F)C(F)(F)C(F)(F)C(F)(F)C(F)(F)F
inactive: Potency [10] | Potency [2] | Potency [3] | Potency [9] | Potency [4] | Potency [5]

C=CCN1CC[C@]23c4c5ccc(O)c4O[C@H]2C(=O)CC[C@@]3(O)[C@H]1C5
inactive: Potency [10] | Potency [2] | Potency [3] | Potency [4] | max activation [6] -2.21% and -3.34%

C=COC(C)=O
inactive: Potency [10] | Potency [2] | Potency [3] | Potency [9] | Potency [4] | Potency [5]

O=S(=O)(O)C(F)(F)C(F)(F)C(F)(F)C(F)(F)F
inactive: Potency [2] | Potency [5]
active: Potency [3] 54.5 µM

CC/C(=N\OC/C=C/Cl)C1=C(O)CC(C2CCOCC2)CC1=O (configuration not stated)
inactive: Potency [2] | Potency [3] | Potency [9] | Potency [4] | Potency [5]

CC(C)N(CCC(C(N)=O)(c1ccccc1)c1ccccn1)C(C)C (configuration not stated)
inactive: Potency [10] | Potency [2] | Potency [3] | Potency [4] | max activation [6] -7.32%

CCOP(=S)(OCC)Oc1cc(Cl)c(Br)cc1Cl
inactive: Potency [10] | Potency [2] | Potency [3] | Potency [4]

COP(=S)(OC)Oc1cc(Cl)c(I)cc1Cl
inactive: Potency [2] | Potency [3] | Potency [9] | Potency [4] | Potency [5]

Cc1ccc(-c2c(Cl)nc(C#N)n2S(=O)(=O)N(C)C)cc1
active: Potency [10] 43.2 µM | Potency [5] 9.68 µM
inactive: Potency [2] | Potency [9]

C#CCOC(C(=O)OCCN(C)C)(c1ccccc1)c1ccccc1
active: Potency [7] 15.8 µM
inactive: Potency [10] | Potency [2] | Potency [3] | Potency [9] | Potency [4] | max activation [6] -6.97% | Potency [8]

O=C(Nc1ccccc1)Nc1ccnc(Cl)c1
active: Potency [3] 48.6 µM | Potency [5] 30.6 µM
inactive: Potency [2] | Potency [9]

CCOC(=O)C(Cl)C(C)=O (configuration not stated)
inactive: Potency [2] | Potency [3] | Potency [9] | Potency [4] | Potency [5]

CN1C(=O)C(O)N=C(c2ccccc2)c2cc(Cl)ccc21 (configuration not stated)
inactive: Potency [2] | Potency [3] | Potency [9] | Potency [4] | max activation [6] -0.547%

O=C(N[C@H](c1ccccc1)[C@@H]1CN2CCC1CC2)c1c(Cl)ccc(C(F)(F)F)c1Cl
active: Potency [10] 49.3 µM | Potency [3] 78.1 µM | Potency [4] 55.3 µM
inactive: Potency [2] | Potency [9] | Potency [5]

ClCc1ccccc1
active: Potency [5] 60.8 µM
inactive: Potency [10] | Potency [2] | Potency [3] | Potency [9]

CCCN(CCC)c1c([N+](=O)[O-])cc(S(C)(=O)=O)cc1[N+](=O)[O-]
active: Potency [5] 2.43 µM
inactive: Potency [10] | Potency [2] | Potency [9]

Clc1cccc(SC2CCNCC2)n1
inactive: Potency [2] | Potency [3] | Potency [9] | Potency [4]

CCOS(C)(=O)=O
inactive: Potency [2] | Potency [3] | Potency [9] | Potency [4]

O=NN1CCNCC1
inactive: Potency [10] | Potency [2] | Potency [9] | Potency [4] | Potency [5]

CC1C(=O)C[C@]2(C(C)C)C[C@H]12 (some centres not stated)
inactive: Potency [2] | Potency [9] | Potency [4]

COCCOCCO
inactive: Potency [10] | Potency [2] | Potency [9] | Potency [4]
active: Potency [5] 27.3 µM

c1ccc(CN2CCNCC2)cc1
inactive: Potency [10] | Potency [2] | Potency [3] | Potency [9] | Potency [4] | Potency [5]

CC(C)(C)c1cc([N+](=O)[O-])cc([N+](=O)[O-])c1O
active: Potency [10] 6.84 µM | Potency [3] 17.2 µM | Potency [4] 21.6 µM | Potency [5] 19.3 µM
inactive: Potency [2] | Potency [9]

O=S1OC[C@@H]2[C@H](CO1)[C@]1(Cl)C(Cl)=C(Cl)[C@@]2(Cl)C1(Cl)Cl (some centres not stated)
inactive: Potency [2] | Potency [4]
active: Potency [5] 30.6 µM

CC(C)O.CC(C)O.OCCN(CCO)CCO.OCCN(CCO)CCO.[Ti]
inactive: Potency [10] | Potency [2] | Potency [3] | Potency [4] | Potency [5]
